Laboratory results from PubChem BioAssay (NCI).
The panel holds about 79,000 compounds, 15% with a hit somewhere; the sample as a whole holds those more often. The source made the active and inactive calls. No stated cut-off is given here; in the data, active means growth inhibition above about 70%; inactive means the rest.

Legend:
[1] = NCI Yeast Anticancer Drug Screen. Data for the rad52 strain (AID 147);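 further: 0% = growth of vehicle-treated control cultures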; settings: S. cerevisiae rad52 mutant growth inhibition, stronger effect = higher value
Summary of the method: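 Read-out: growth inhibition versus vehicle-treated controls. Cells were a DNA repair-deficient yeast strain treated with compounds.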

[2] = NCI Yeast Anticancer Drug Screen. Data for the mgt1 strain (AID 153); settings: S. cerevisiae mgt1 mutant growth inhibition, stronger effect = higher value
Summary of the method: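 mgt1 yeast grown with test compound; read-out is growth inhibition versus vehicle-treated cultures.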

[3] = NCI Yeast Anticancer Drug Screen. Data for the rad50 strain (AID 155);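 further: 0% = growth of vehicle-only cultures of the same strain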; settings: S. cerevisiae rad50 strain growth inhibition, stronger effect = higher value
Summary of the method: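 Readout: growth inhibition relative to vehicle-treated cultures. Compound exposure was carried out in a genetically defined yeast strain deficient in DNA damage repair.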

[4] = NCI Yeast Anticancer Drug Screen. Data for the mec2-1 strain (AID 157); settings: S. cerevisiae mec2-1 strain, stronger effect = higher value
Summary of the method: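 Yeast mec2-1 mutant treated with compound. Readout: growth inhibition vs vehicle controls.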

[5] = NCI Yeast Anticancer Drug Screen. Data for the rad14 strain (AID 159);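 further: 0% = growth of vehicle-treated control cultures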; settings: S. cerevisiae rad14 strain growth inhibition, stronger effect = higher value
Summary of the method: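 Growth inhibition vs vehicle controls; genetically altered yeast strain (DNA damage repair defect) treated with test compounds.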

[6] = NCI Yeast Anticancer Drug Screen. Data for the sgs1 mgt1 strain (AID 161);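 further: 0% = growth of cultures given vehicle only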; settings: S. cerevisiae sgs1 mgt1 strain, stronger effect = higher value
Summary of the method: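 Test agents were incubated with a DNA-repair-mutant yeast strain. Growth was then read and compared against vehicle-treated controls.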

[7] = NCI Yeast Anticancer Drug Screen. Data for the CLN2oe strain (AID 163);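 further: 0% = growth of vehicle-only control cultures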; settings: S. cerevisiae CLN2oe strain, stronger effect = higher value
Summary of the method: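 Read-out: yeast growth inhibition, expressed relative to vehicle-only controls. The strain bears an engineered cell-cycle alteration.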

[8] = NCI Yeast Anticancer Drug Screen. Data for the cln2 rad14 strain (AID 165);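 further: 0% = growth equal to vehicle treated cultures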; settings: S. cerevisiae cln2 rad14 strain, stronger effect = higher value
Summary of the method: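 cln2 rad14 yeast strain; compound exposure; growth inhibition read vs vehicle controls.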

[9] = NCI Yeast Anticancer Drug Screen. Data for the bub3 strain (AID 167); settings: S. cerevisiae bub3 mutant strain, stronger effect = higher value
Summary of the method: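 Readout: yeast growth inhibition, expressed relative to vehicle-only wells. The test organism is a mutant strain from a panel with lesions in DNA repair or checkpoint genes.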

[10] = NCI Yeast Anticancer Drug Screen. Data for the wt2 strain (AID 169);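 further: 0% = growth of vehicle-treated yeast cultures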; settings: S. cerevisiae wt2 strain growth inhibition, stronger effect = higher value
Summary of the method: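 Read-out: growth inhibition versus vehicle-treated control cultures after compound exposure of the yeast strain.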

[11] = NCI Yeast Anticancer Drug Screen. Data for the mlh1 strain (AID 171);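 further: 0% = growth of vehicle-treated control cultures of the same strain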; settings: S. cerevisiae mlh1 strain growth inhibition, stronger effect = higher value
Summary of the method: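 Read-out: growth inhibition versus vehicle controls. Strain: engineered yeast with a defined DNA repair or cell cycle defect, compound-treated.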

[12] = NCI Yeast Anticancer Drug Screen. Data for the sgs1 strain (AID 173);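 further: 0% = growth of vehicle-only control cultures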; settings: S. cerevisiae sgs1 mutant, stronger effect = higher value
Summary of the method: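 Read-out: yeast growth inhibition relative to vehicle controls, following compound exposure of a strain with a defined DNA repair/cell cycle alteration.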

[13] = NCI Yeast Anticancer Drug Screen. Data for the mlh1 rad18 strain (AID 175); settings: S. cerevisiae mlh1 rad18 strain growth inhibition, stronger effect = higher value
Summary of the method: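 Yeast w/ defined DNA-repair lesions; compound exposure; growth vs vehicle controls → % inhibition.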

[14] = NCI Yeast Anticancer Drug Screen. Data for the rad18 strain (AID 177); settings: S. cerevisiae rad18 mutant growth inhibition, stronger effect = higher value
Summary of the method: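 Readout: growth inhibition vs vehicle controls. Cells: genetically altered yeast strain, DNA repair defect.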

[15] = NCI Yeast Anticancer Drug Screen. Data for the rad50EPP+ strain (AID 151);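 further: 0% = growth of vehicle-treated control cultures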; settings: S. cerevisiae rad50 mutant strain, stronger effect = higher value
Summary of the method: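 Growth inhibition read against vehicle controls in rad50EPP+ yeast, a strain altered in DNA damage repair, after compound exposure.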

[16] = at 5.0 µM (retest, dose inferred, filed as 0.5)
[17] = at 50.0 µM (retest, dose inferred, filed as 5.0)

Measured: growth inhibition

Oc1c(Br)cc(Br)cc1C1CCCCC1
active: [1]; at 33.0 µM 97% | [1]; at 100.0 µM 98% | [2]; at 33.0 µM 97% | [2]; at 100.0 µM 98% | [3]; at 33.0 µM 95% | [3]; [17] 99% | [3]; at 50.0 µM 89.2% | [3]; at 100.0 µM 96% | [4]; [16] 71% | [4]; at 33.0 µM 96% | [4]; [17] 99% | [4]; at 50.0 µM 90.8% | [4]; at 100.0 µM 98% | [5]; at 33.0 µM 97% | [5]; at 100.0 µM 98% | [6]; [17] 98% | [6]; at 50.0 µM 91.8% | [7]; at 33.0 µM 98% | [7]; at 100.0 µM 99% | [8]; [17] 99% | [8]; at 50.0 µM 89.6% | [9]; at 33.0 µM 96% | [9]; [17] 98% | [9]; at 50.0 µM 89.8% | [9]; at 100.0 µM 97% | [10]; at 33.0 µM 91% | [10]; at 100.0 µM 96% | [11]; at 33.0 µM 91% | [11]; at 100.0 µM 96% | [12]; at 33.0 µM 95% | [12]; at 100.0 µM 97% | [13]; [17] 100% | [13]; at 50.0 µM 87.1% | [14]; at 33.0 µM 93% | [14]; at 100.0 µM 97%
inactive: [1]; at 1.2 µM -13% | [1]; at 3.7 µM -10% | [1]; at 11.0 µM -2% | [2]; at 1.2 µM 8% | [2]; at 3.7 µM 13% | [2]; at 11.0 µM 22% | [3]; at 1.2 µM -8% | [3]; at 3.7 µM -9% | [3]; [16] 39% | [3]; at 11.0 µM 5% | [4]; at 1.2 µM -9% | [4]; at 3.7 µM -3% | [4]; at 11.0 µM 5% | [5]; at 1.2 µM -22% | [5]; at 3.7 µM -4% | [5]; at 11.0 µM 3% | [6]; [16] -16% | [7]; at 1.2 µM 22% | [7]; at 3.7 µM 13% | [7]; at 11.0 µM 27% | [8]; [16] 41% | [9]; at 1.2 µM 7% | [9]; at 3.7 µM 19% | [9]; [16] 4% | [9]; at 11.0 µM 25% | [10]; at 1.2 µM -23% | [10]; at 3.7 µM -22% | [10]; at 11.0 µM -15% | [11]; at 1.2 µM -26% | [11]; at 3.7 µM -12% | [11]; at 11.0 µM -5% | [12]; at 1.2 µM -25% | [12]; at 3.7 µM -16% | [12]; at 11.0 µM 10% | [13]; [16] 44% | [14]; at 1.2 µM -16% | [14]; at 3.7 µM 1% | [14]; at 11.0 µM 15%

CCCCCCCCCCNC(=O)OCC
active: [1]; at 100.0 µM 98% | [15]; at 100.0 µM 81% | [2]; at 100.0 µM 99% | [3]; at 50.0 µM 84.5% | [3]; at 100.0 µM 99% | [4]; at 50.0 µM 93.5% | [4]; at 100.0 µM 100% | [5]; at 100.0 µM 99% | [6]; at 50.0 µM 83.7% | [7]; at 100.0 µM 99% | [8]; at 50.0 µM 98.3% | [9]; at 50.0 µM 95.3% | [9]; at 100.0 µM 99% | [11]; at 100.0 µM 99% | [12]; at 100.0 µM 99% | [13]; at 50.0 µM 95% | [14]; at 100.0 µM 99%
inactive: [1]; at 1.2 µM 0% | [1]; at 3.7 µM 1% | [1]; at 11.0 µM 11% | [1]; at 33.0 µM 37% | [15]; at 1.2 µM 1% | [15]; at 3.7 µM 9% | [15]; at 11.0 µM 28% | [15]; at 33.0 µM 68% | [2]; at 1.2 µM -2% | [2]; at 3.7 µM -11% | [2]; at 11.0 µM 4% | [2]; at 33.0 µM 28% | [3]; at 1.2 µM 1% | [3]; at 3.7 µM 9% | [3]; [16] 1% | [3]; at 11.0 µM 24% | [3]; at 33.0 µM 40% | [3]; [17] 22% | [4]; at 1.2 µM -7% | [4]; at 3.7 µM -5% | [4]; [16] -7% | [4]; at 11.0 µM -6% | [4]; at 33.0 µM 7% | [4]; [17] 28% | [5]; at 1.2 µM -4% | [5]; at 3.7 µM -4% | [5]; at 11.0 µM -3% | [5]; at 33.0 µM 8% | [6]; [16] -2% | [6]; [17] 56% | [7]; at 1.2 µM 0% | [7]; at 3.7 µM 0% | [7]; at 11.0 µM 4% | [7]; at 33.0 µM 12% | [8]; [16] -55% | [8]; [17] 15% | [9]; at 1.2 µM 2% | [9]; at 3.7 µM -18% | [9]; [16] -21% | [9]; at 11.0 µM 9% | [9]; at 33.0 µM 8% | [9]; [17] 4% | [11]; at 1.2 µM -3% | [11]; at 3.7 µM 2% | [11]; at 11.0 µM 1% | [11]; at 33.0 µM 20% | [12]; at 1.2 µM -1% | [12]; at 3.7 µM -1% | [12]; at 11.0 µM 7% | [12]; at 33.0 µM 59% | [13]; [16] -15% | [13]; [17] 68% | [14]; at 1.2 µM 0% | [14]; at 3.7 µM 1% | [14]; at 11.0 µM 18% | [14]; at 33.0 µM 11%
